This is part of a sample that, as a whole, favours compounds with a hit. Of some 83,000 tested, about 20% had one in any assay.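 Single-dose data. Exposure time 48 hours. Values below 10 considered active.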 Values without a mark were called inactive. Activity calls are given as the source filed them.

The assay has as its system HL-60(TB) leukemia. Kind of assay: NCI-60 one-dose screen, 48 h (100 = growth as untreated, 0 = no growth, -100 = all killed). The conditions noted are these: 10 µM unless noted.
As for `CCOc1ccccc1-c1cc(-c2cccs2)c(C#N)c(=O)[nH]1`, the growth is 78.9%.

Turning to `CN1CCN(C(=O)C(C)(C)c2ccc(C(=O)Nc3cn4cc(-c5ccncc5)ccc4n3)cc2)CC1`, the growth is 7.51% (active).

Consider `CCOC(=O)c1ccc(N2NC(=O)/C(=C/c3ccc([N+](=O)[O-])o3)C2=O)cc1`, for which the growth is 85.5%.

Regarding `N#Cc1ccc(N2Cc3cc(Cl)ccc3OC3=C2C(=O)N(Cc2ccc(F)cc2)C3=O)cc1`, the growth was -57.9% (active).

For `CC(=O)N1N=C(c2ccc(Nc3nc(Nc4ccc(F)cc4)nc(Nc4ccc(F)cc4)n3)cc2)CC1c1ccccc1` (stereo unspecified), the growth was 83%.

In the case of `COc1ccc(CCCc2c3[n+](cc4c(OC)c(OC)ccc24)CCc2cc4c(cc2-3)OCO4)cc1`, the growth is 36.6%.

On to `COc1cc(Nc2ncc(F)c(Nc3ccc4c(n3)N(COP(=O)(O)O)C(=O)C(C)(C)O4)n2)cc(OC)c1OC`, for which the growth is 52.8%.

Consider `N#Cc1c(-c2cccc([N+](=O)[O-])c2)cc(-c2ccc(Nc3nc(Nc4ccc(F)cc4)nc(Nc4ccc(F)cc4)n3)cc2)nc1N`, for which the growth is 28.1%.

For `COc1cc(CCC[P+](c2ccccc2)(c2ccccc2)c2ccccc2)cc2c1OCO2`, the growth was 10.3%.

With `Cc1ccc([P+](Cc2ccc([N+](=O)[O-])cc2)(c2ccc(C)cc2)c2ccc(C)cc2)cc1`, the growth is -43.8% (active).

Consider `Cc1ccc2nc3nc4ccc[nH]c4cc3c2c1`, for which the growth was 124%.

(Values after PubChem BioAssay (NCI).)
